The source made the active and inactive calls. Cut-off read from the data, not from the text of the source: active = potency below about 10 µM; inactive = the rest.
Potency is the fitted concentration of half-maximal effect.

In this assay the target is Lysosomal acid glucosylceramidase (Homo sapiens) (UniProt P04062). Kind of assay: Glucocerebrosidase-p2 (AID 348). The note with it: purified GBA, blue fluorogenic substrate, 40 min. The source says: Beta-glucocerebrosidase catalyzes the hydrolysis of beta-glucocerebroside to glucose and ceramide. The inherited deficiency of beta-glucocerebrosidase results in Gaucher disease, which is characterized by a wide variety of symptoms including hepatosplenomegaly, anemia, thrombocytopenia, bony lesions and bone marrow infiltration with characteristic storage cells, known as Gaucher cells. There are also forms of the disorder affecting the central nervous system. Patients with the same genotypes can manifest with diverse clinical presentations and it is believed that improper folding and trafficking of beta-glucocerbrosidase may contribute to the phenotypes observed.
Sequence of Lysosomal acid glucosylceramidase (Homo sapiens) (P04062 whole entry, looked up): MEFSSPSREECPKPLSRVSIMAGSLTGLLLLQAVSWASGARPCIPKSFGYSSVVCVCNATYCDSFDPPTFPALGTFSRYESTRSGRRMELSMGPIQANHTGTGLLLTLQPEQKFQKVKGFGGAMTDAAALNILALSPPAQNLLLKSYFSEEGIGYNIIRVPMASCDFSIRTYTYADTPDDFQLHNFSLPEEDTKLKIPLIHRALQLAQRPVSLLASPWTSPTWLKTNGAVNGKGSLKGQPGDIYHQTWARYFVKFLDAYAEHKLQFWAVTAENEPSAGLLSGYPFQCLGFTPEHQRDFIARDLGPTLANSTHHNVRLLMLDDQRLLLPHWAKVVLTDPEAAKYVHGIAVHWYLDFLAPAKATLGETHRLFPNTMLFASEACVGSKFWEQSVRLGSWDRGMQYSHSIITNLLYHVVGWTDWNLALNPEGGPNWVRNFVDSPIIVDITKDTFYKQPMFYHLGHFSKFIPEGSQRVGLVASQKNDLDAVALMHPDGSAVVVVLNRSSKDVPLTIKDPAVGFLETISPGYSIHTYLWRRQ
Low molecular weight molecules, acting as chaperones, may potentially restore trafficking of misfolded beta-glucocerebrosidase from the endoplasmic reticulum to the lysosomes, thereby enhancing functional lysosomal beta-glucocerebrosidase activity.
Using normal beta-glucocerebrosidase, an assay was developed to screen for small molecule inhibitors that could potentially act as molecular chaperones on the mutant forms [developed with NIH investigator Dr. Ellen Sidransky#s laboratory]. Two pro-fluorescent substrates were chosen for two screens against a small molecule library. One beta-glucocerebrosidase assay used Resorufin beta-D-Glucopyranoside (Marker Gene Technology Inc.), generating a red fluorescent product. The second assay used […] fluorescent product. The Km for the Resorufin beta-D-Glucopyranoside and Fluorescein di-beta-D-Glucopyranoside were determined to be 71.2 uM and 855 uM, respectively. The IC50 values of Conduritol B Epoxide, a known glucocerebrosidase inhibitor, were determined to be 87.5 uM and 117 uM, respectively. The use of two difference pro-fluorescent substrates in the screens helped to eliminate false positives. All compounds were screened in a titration series resulting in AC50s (e.g., IC50s or EC50s). Data normalization and AC50 calculations were accomplished using GeneData software.
NCGC Assay Protocol Summary
Both enzyme and substrate were diluted in buffer composed of 50mM citric acid/KH2PO4, 10mM sodium taurocholate and 0.01% tween-20 at pH 5.9. The final concentration of the enzyme was 0.2 nM in both assays. The compound library was titrated in 7 to 15 concentrations for the primary screens with a final concentration ranging from 0.6 nM to 50 uM. This particular assay protocol is for the "blue" substrate, and it was performed in 1536-well plate format as follows:
Blue fluorescence substrate assay:
1 uL substrate (final concentration of 80 uM)
Incubate at room temperature (RT) for 40 minutes
3 uL stop solution (1 M NaOH and 1 M glycine in water)
Read the plate in Viewlux plate reader (Ex=365(10) and Em=440(10)).
With `CN1CCN(c2ncnc3ccc(-c4cccc(C#N)c4)cc23)CC1`, the Potency is > 11.4 µM (inactive).

As to `COCCNc1ncnc2ccc(-c3ccccc3OC)cc12`, the Potency was > 11.4 µM (inactive).

Turning to `O=c1c(CCc2ccccc2)nc2cncnc2n1Cc1ccccc1`, the Potency is > 11.4 µM (inactive).

In the case of `O=C(c1cnccn1)N1CCC[C@@]2(CCN(c3cccc(-c4ccccc4)c3)C2)C1`, the Potency is > 11.4 µM (inactive).

As for `O=c1c(CCc2ccccc2)nc2cnc(N3CCNCC3)nc2n1-c1ccccc1`, the Potency is > 11.4 µM (inactive).

For `Cc1nc2cnc(N3CCN(C)CC3)nc2n(CCc2ccccc2)c1=O`, the Potency is > 11.4 µM (inactive).

With `COc1ccc2[nH]cc(CCNc3ncncc3-c3ccccc3Cl)c2c1`, the Potency was > 11.4 µM (inactive).

As for `COc1ccc2[nH]cc(CCNc3ncnc4ccc(-c5cccc(C#N)c5)cc34)c2c1`, the Potency is > 11.4 µM (inactive).

`O=c1c(-c2ccccc2)nc2cnc(Oc3ccccc3)nc2n1C[C@H]1CCCO1`: the Potency was > 11.4 µM (inactive).

Consider `N#Cc1cccc(-c2nc(NCCN3CCOCC3)c3ccccc3n2)c1`, for which the Potency was > 11.4 µM (inactive).

With `CN1CC[C@H](CN2c3ccccc3Sc3ccccc32)C1`, the Potency was > 11.4 µM (inactive).

For the compound `COCCn1c(=O)c(-c2ccc(F)cc2)nc2cnc(Oc3ccccc3)nc21`, the Potency is > 11.4 µM (inactive).

Turning to `CN(C)c1ncc2ncc(=O)n(Cc3cccs3)c2n1`, the Potency is > 11.4 µM (inactive).

Regarding `CN(C)C(=O)c1ccc(-c2nc(N3CCOCC3)c3ccccc3n2)cc1`, the Potency was > 11.4 µM (inactive).

Turning to `CN1CCN(c2ncc3nc(-c4cn(C)c5ccccc45)c(=O)n(CCC#N)c3n2)CC1`, the Potency is > 11.4 µM (inactive).

`O=c1c(-c2ccccc2)nc2cnc(N3CCOCC3)nc2n1CCc1ccccc1`: the Potency is > 11.4 µM (inactive).

For the compound `COc1cccc(-c2ccc3ncnc(N4CCNCC4)c3c2)c1`, the Potency was > 11.4 µM (inactive).

With `COCCn1c(=O)c(-c2ccc(F)cc2)nc2cnc(Nc3cccc(OC)c3)nc21`, the Potency is > 11.4 µM (inactive).

On to `COc1ccccc1CNc1ncncc1-c1ccccc1Cl`, for which the Potency was > 11.4 µM (inactive).

With `CN(C)C(=O)c1ccc(-c2cc(NCc3ccccc3)ncn2)cc1`, the Potency is > 11.4 µM (inactive).

For the compound `COc1ccccc1CNc1ncncc1-c1ccccc1C(F)(F)F`, the Potency is > 11.4 µM (inactive).

As for `CN(C)c1ncc2nc(-c3ccccc3)c(=O)n(C)c2n1`, the Potency was > 11.4 µM (inactive).

As for `Cn1c(=O)c(-c2ccc(Cl)cc2)nc2cncnc21`, the Potency is > 11.4 µM (inactive).

Turning to `CN(C)C(=O)c1ccc(-c2nc(Nc3ccccc3)c3ccccc3n2)cc1`, the Potency was > 11.4 µM (inactive).

`CC(=O)NCCNc1nc(-c2cccc(C#N)c2)nc2ccccc12`: the Potency was > 11.4 µM (inactive).

As for `COCCn1c(=O)c(-c2cccs2)nc2cnc(Oc3ccccc3)nc21`, the Potency is > 11.4 µM (inactive).

As for `Clc1ccccc1NN(Cc1ccncc1)c1ccccc1Cl`, the Potency is > 11.4 µM (inactive).

Regarding `COc1ccc2[nH]cc(CCNc3ncncc3-c3ccccc3C)c2c1`, the Potency was > 11.4 µM (inactive).

In the case of `c1ccc(CNc2nc(-c3cccnc3)nc3ccccc23)cc1`, the Potency is > 11.4 µM (inactive).

Regarding `COc1ccc(-c2nc3cnc(Oc4cccc(Cl)c4)nc3n(C[C@H]3CCCO3)c2=O)cc1`, the Potency was > 11.4 µM (inactive).

As for `O=c1c(CCc2ccccc2)nc2cnc(N3CCNCC3)nc2n1Cc1cccs1`, the Potency was > 11.4 µM (inactive).

In the case of `O=C(c1ccco1)N1CCC2(CC1)CN(c1cccc(-c3ccccc3)c1)C2`, the Potency is > 11.4 µM (inactive).

With `Cc1ncc(COP(=O)(O)O)c(C)c1O`, the Potency is > 11.4 µM (inactive).

As for `COc1ccccc1-c1ccc2ncnc(N3CCOCC3)c2c1`, the Potency was > 11.4 µM (inactive).

For the compound `COc1ccccc1CNc1ccnc(-c2cccnc2)n1`, the Potency was > 11.4 µM (inactive).

Consider `N#CCCn1c(=O)c(-c2ccc(Cl)cc2)nc2cnc(N3CCOCC3)nc21`, for which the Potency is > 11.4 µM (inactive).

For `COc1cccc(-c2ccc3ncnc(Nc4ccccc4)c3c2)c1`, the Potency is > 11.4 µM (inactive).

Turning to `COc1ccc2[nH]cc(CCNc3ncncc3-c3ccc4c(c3)OCO4)c2c1`, the Potency was > 11.4 µM (inactive).

Regarding `COc1cccc(-c2cncnc2NCCN2CCOCC2)c1`, the Potency is > 11.4 µM (inactive).

Take `COc1ccccc1-c1nccc(NCc2cccs2)n1`: the Potency was > 2.29 µM (inactive).

(Values after PubChem BioAssay (NCATS).)
